These results are taken from PubChem BioAssay AID449 (The Scripps Research Institute Molecular Screening Center, 2006).

Among all 56,000 compounds or so, about 320 (0.57%) were called active.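 The calls were made as follows: active = activation above a cutoff set at the mean activation of all tested compounds plus 3 SD (cut at about 54% in these data); inactive = the rest, inconclusive results apart.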 This excerpt belongs to a sample that is enriched for actives.

This assay concerns the target Sphingosine 1-phosphate receptor 1 (Homo sapiens) (UniProt P21453). As to the kind of experiment: S1P1 agonists and agonism potentiators, primary screen, cell-based, primary and confirmation screens, CRE-bla reporter (AID 449).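 Also: forskolin at 4 µM as EC80 and the EC20 agonist is SEW2871; 100% = SEW2871 at its EC100 plus forskolin at EC80.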 Particulars: S1P1 CRE-bla cells, forskolin, beta-lactamase FRET, potentiator mode, at 9.5 µM, stronger effect = higher value, 100% = saturating reference agonist, 0% = basal, S1P1 agonist co-added at EC20, 2 nM.

Where [1] appears, read: measured here: confirmation screen, triplicate average.

Sequence of Sphingosine 1-phosphate receptor 1 (Homo sapiens) (P21453 whole entry, looked up): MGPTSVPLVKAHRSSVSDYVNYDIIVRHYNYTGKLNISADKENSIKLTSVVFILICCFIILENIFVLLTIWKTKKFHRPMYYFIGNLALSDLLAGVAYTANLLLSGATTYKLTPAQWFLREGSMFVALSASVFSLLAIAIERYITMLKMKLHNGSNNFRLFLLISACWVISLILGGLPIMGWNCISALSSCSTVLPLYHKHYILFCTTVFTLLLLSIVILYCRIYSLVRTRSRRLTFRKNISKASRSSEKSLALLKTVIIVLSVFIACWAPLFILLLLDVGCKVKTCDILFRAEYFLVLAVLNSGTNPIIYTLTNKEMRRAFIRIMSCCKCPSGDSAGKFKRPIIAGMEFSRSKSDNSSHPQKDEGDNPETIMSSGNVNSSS

On to `O=C(O)c1cccc2c1C(=O)N(C1CCCCC1)C2`, for which the activation was -25.1% (inactive). The same measure, in the same setting: then `CCCCn1c(CCCNC(=O)CC)nc2ccccc21`, with -7% (inactive); and `Cn1c(=O)c2c(nc(SCCNS(=O)(=O)c3ccccc3)n2C)n(C)c1=O`, with -18.9% (inactive). The same measure, in the same setting: then `O=S(=O)(Nc1ccc2nc(-c3ccco3)[nH]c2c1)c1ccccc1`, with 5.9% (inactive).

On to `Cc1cc(/C=N/n2cnnc2)c(C)n1-c1cccc(C(=O)O)c1`, for which the activation was -16.1% (inactive).

As to `COc1cccc(C2/C(=C(/O)c3ccc(F)cc3)C(=O)C(=O)N2CCN(C)C)c1` (stereo unspecified), the activation was -5.8% (inactive). Same read-out and setting: for `CC(=O)Nc1ccc(S(=O)(=O)N2CCN(C3CCCCCCC3)CC2)cc1` the value was -11.9% (inactive); for `CCCOC(=O)c1cc2ccccc2oc1=O`, -2.5% (inactive); for `CCOc1ncccc1C(=O)OCc1cn2cc(Cl)ccc2n1`, -55.2% (inactive). Still for that read-out and setting: then `COc1ccc(OC)c2c1sc(=NC(=O)CN1C(=O)CCC1=O)n2C`, with -15.9% (inactive); and `Cc1cccc(-c2noc(-c3ccc(F)cc3)n2)c1`, with 1% (inactive). Same read-out and setting: for `COc1ccccc1-n1c(CNC(=O)c2ccccc2)nnc1SCC(=O)Nc1nnc(C)s1` the value was -0.9% (inactive); for `CN1CCN(c2cc(=O)n(-c3ccc(Cl)cc3)c(=O)[nH]2)CC1`, -1.5% (inactive). `N#CCCN1CCN(S(=O)(=O)c2ccc(S(=O)(=O)NC3CCCCC3)cc2)CC1`: the activation is -9% (inactive).

As for `COc1ccccc1-n1nnnc1S(=O)(=O)Cc1ccc(Cl)cc1`, the activation is 89.3% (active). Also, the activation under setting [1] came out at 76%. Regarding `CCNC(=O)N1CCNC(=O)C1CC(=O)Nc1ccc(C(=O)OCC)cc1` (stereo unspecified), the activation is -11.5% (inactive). Still for that read-out and setting: for `Cc1cccn2c(=O)c3cc(C#N)c(=O)n(CCCN4CCOCC4)c3nc12` the value was -29% (inactive); for `CCCC(=O)N1c2ccccc2NC2=C(C(=O)CCC2)C1c1ccc(F)cc1` (stereo unspecified), -9.6% (inactive).

Take `COc1cc(-c2noc(C3CCCN(S(=O)(=O)c4cccc(Cl)c4)C3)n2)cc(OC)c1OC` (stereo unspecified): the activation is 91.7% (active). Further, the activation under setting [1] is 85.9%. For the compound `c1ccc2c(c1)OCC(CNc1ncnc3nc[nH]c13)O2` (stereo unspecified), the activation was 23.9% (inactive). Same read-out and setting: for `C=C(C)Cn1c(N2CCCC2)nc2c1c(=O)[nH]c(=O)n2C` the value was -3.8% (inactive); for `Cc1nnc(SCC(N)=O)n1CC1CCCO1` (stereo unspecified), -8.7% (inactive). On the same count and under the same terms, then `O=C(CCCOc1ccccc1)Nc1cccc(C(=O)O)c1`, with 2.3% (inactive); and `CCCc1nc(SCC(=O)Nc2ccccc2OC)c2c(=O)n(C)c(=O)n(C)c2n1`, with -6% (inactive); and `CCOC(=O)C1C(=O)NC(N2CCN(c3ccccc3)CC2)=NC1c1ccco1` (stereo unspecified), with -4.8% (inactive).

In the case of `CCC1(C)N(O)C(C)(C)C(c2ccc(OC)cc2)=[N+]1[O-]` (stereo unspecified), the activation was -9.9% (inactive). Same read-out and setting: for `COc1ccc(OC)c2[nH]c(=O)c(CCNC(=O)C(C)(C)C)cc12` the value was -8.4% (inactive); for `Cc1ccccc1Cn1c(=O)[nH]c2ccccc21`, 1% (inactive); for `Cc1cc(N2CCN(Cc3ccc4c(c3)OCO4)CC2)n2ncnc2n1`, 3.4% (inactive). For `COCCn1nnnc1C(c1ccccc1Cl)N1CCN(c2ccccc2OC)CC1` (stereo unspecified), the activation was -15.5% (inactive). `CCOC(=O)C1C(=O)C=C(c2ccc(OC)cc2)CC1c1ccco1` (stereo unspecified): the activation is 91.1% (active). Besides, under setting [1], the activation came to 86.3%.

Consider `Cc1noc(C)c1C(=O)OCC(=O)/C=C1\N(C)c2ccccc2C1(C)C`, for which the activation was -18.5% (inactive). For `C=CCSc1nnc(Cn2c(=O)sc3ccccc32)n1C`, the activation was -13.4% (inactive). On to `COC(=O)c1cc(C(=O)CSc2nc(C)cc(C)n2)ccc1O`, for which the activation was -13.3% (inactive).

Turning to `O=C(NCc1ccc(Cl)c(Cl)c1)c1cccnc1`, the activation is 10.2% (inactive). Same read-out and setting: then `COc1ccccc1NC1=NC2(CCCC2)N=C(N)N1`, with 5.5% (inactive); and `CCOC(=O)N1CCN(C(=O)C2CCCN(c3ncnc4c3sc3cccc(F)c34)C2)CC1` (stereo unspecified), with -8.7% (inactive); and `Cc1c(C(=O)NCC2CCCO2)sc2nc(-c3ccccc3)cn12` (stereo unspecified), with -17.8% (inactive). On the same count and under the same terms, for `COc1ccc(S(=O)(=O)N2CCN(C(=O)c3cccs3)CC2)cc1OC` the value was 15.9% (inactive); for `CCN1CCN(Cc2c(O)ccc3c(=O)c(-c4ccc(OC)c(OC)c4)c(C(F)(F)F)oc23)CC1`, -27.2% (inactive).

For the compound `Cc1cc(C(=O)N2CCN(c3ccccn3)CC2)c(C)o1`, the activation was -7.8% (inactive).

For the compound `CC(C)(C)NC(=O)C(c1ccco1)N(Cc1ccc2c(c1)OCO2)C(=O)Cn1nnc2ccccc21` (stereo unspecified), the activation was 11.2% (inactive).

Consider `O=C(Nc1ccccc1C(F)(F)F)c1cc(-c2ccc(O)cc2)on1`, for which the activation was 89% (active). Besides, the activation under setting [1] was determined as 96.3%. Take `CCSC(C)CC1C/C(=N/O)c2c(C)noc2C1` (stereo unspecified): the activation is -5.8% (inactive). Same read-out and setting: then `Cc1csc(NC(=O)C2CCCN2C(=O)OCC(C)C)n1` (stereo unspecified), with 6.7% (inactive); and `Cc1ccc2c(c1)c1ncn(CCC3=CCCCC3)c(=O)c1n2C`, with -12.4% (inactive).

Regarding `CN(C)/C=C/c1c(C#N)c(=O)ncn1Cc1ccccc1`, the activation is -5.6% (inactive). Same read-out and setting: then `Cn1c(SCC(=O)N2CCOCC2)nnc1-c1ccc(NC(=O)c2ccccc2F)cc1`, with 2.6% (inactive); and `O=P(O)(CN1CCCCC1)CN1CCCCC1`, with -3% (inactive); and `COc1ccc(CCNC(=O)c2ccco2)cc1`, with -9.8% (inactive). Still for that read-out and setting: then `CCN(CC)S(=O)(=O)c1ccc2nc(CSc3nnnn3-c3ccc(O)cc3)[nH]c2c1`, with -21.4% (inactive); and `COc1ccc(C2/C(=C(/O)c3ccc(OC(C)C)cc3)C(=O)C(=O)N2CCCN2CCOCC2)cc1` (stereo unspecified), with 10.9% (inactive). On to `Cc1noc(/C=C/N(C)C)c1S(=O)(=O)N1CCCC(C(=O)NCc2ccco2)C1` (stereo unspecified), for which the activation is -32.7% (inactive). Consider `Cc1ccc(-n2ncc3c(N4CCN(c5ccc(F)cc5)CC4)ncnc32)c(C)c1`, for which the activation is -9.5% (inactive). Still for that read-out and setting: then `COc1ccc(CC(=O)n2nc(-c3cccnc3)nc2N)cc1`, with 2.4% (inactive). On the same count and under the same terms, then `O=C1c2ccccc2C(O)N1Cc1ccccc1Cl` (stereo unspecified), with 15.2% (inactive).

With `Cc1ccc(-c2nn(-c3ccccc3)cc2CN(Cc2ccccc2)C(=O)CCC(=O)O)o1`, the activation is -15.4% (inactive). Turning to `CCN1CCCC1CNc1ncnc2c1[nH]c1ccc(F)cc12` (stereo unspecified), the activation is 4.2% (inactive). The same measure, in the same setting: then `Cc1cc(OCCN2CCCC2)ccc1C(C)C`, with -14.6% (inactive); and `Cc1ccc(C2c3c(oc4ccc(C)cc4c3=O)C(=O)N2CCCN2CCOCC2)cc1` (stereo unspecified), with 3.6% (inactive); and `Cc1cccc(CC(=O)Nc2c3c(nn2-c2cccc(Cl)c2)CS(=O)C3)c1` (stereo unspecified), with 26.1% (inactive). On the same count and under the same terms, for `CCCN1CCN(C(=O)Cn2ncc3ccccc32)CC1` the value was -19.3% (inactive).
